# Screening data from PubChem.
# Integrin act MD: activators of alpha7 integrin expression for muscular dystrophy. alpha7betagal myoblasts, beta-gal FDG fluorescence, 48 h. Potency, µM (doses to about 38.3 µM), most hits filed as activators. 350,000 compounds, 0.064% hits. AID 624291; also: nearly all actives have a fitted effect of over 60% in size
#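 Alpha7betagal+/- myoblasts (passage 13) were plated 16-24 hr, then exposed to compounds (1:260 dilution of DMSO stock) for 48 hours at 37C. After MPER lysis, β-galactosidase reporter activity was read as FDG fluorescence (ex 480/em 540) after 30 minutes.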
# ATXN viability: cell viability loss in ATXN counter-screen; S2 cells (HEK-293 line with an ATXN2-luciferase reporter) viability, CellTiter-Fluor protease fluorescence, 24 h; Potency, µM (top dose mostly 56.7 µM), usual class: cytotoxic; 400,000 compounds, 0.49% hits; also: nearly all actives have a fitted effect of over 40% in size
# DRD3 agonist: D3 dopamine receptor (human) agonism. P35462. D3R DiscoveRx beta-arrestin cells, luminescence, 90 min. max activation, %. 410,000 compounds, 0.58% hits; in the data active = max activation above about 30%
# Target sequence (P35462 whole entry, looked up): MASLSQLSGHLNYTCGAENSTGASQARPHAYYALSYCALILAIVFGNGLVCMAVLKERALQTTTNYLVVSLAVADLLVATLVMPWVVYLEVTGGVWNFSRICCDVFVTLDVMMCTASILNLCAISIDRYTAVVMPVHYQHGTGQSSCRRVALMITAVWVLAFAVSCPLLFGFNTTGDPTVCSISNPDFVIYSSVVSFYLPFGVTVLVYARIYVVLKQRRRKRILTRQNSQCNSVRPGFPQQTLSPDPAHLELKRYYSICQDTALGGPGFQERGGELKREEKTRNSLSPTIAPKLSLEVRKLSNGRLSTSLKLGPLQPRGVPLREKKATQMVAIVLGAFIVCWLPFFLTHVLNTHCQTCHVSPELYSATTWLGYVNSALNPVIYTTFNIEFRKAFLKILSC
#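 Cells at 1500/well, incubated overnight, then treated with pinned compounds (dopamine as control) for 90 min at 37 degrees C. DiscoveRx reagent added for 30 - 60 minutes at room temperature; luminescence read.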
# ATXN2 expr inh: inhibitors of ATXN2 expression; Potency, µM (series often up to 57 µM), most hits filed as inhibitors; 360,000 compounds, 0.72% hits; HEK-293 ATXN2-luciferase reporter, luminescence, 24 h; AID 1745845; also: nearly all actives have a fitted effect of over 55% in size
#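 ATXN2-luciferase reporter cells (luciferase flanked by upstream and downstream ATXN2 gene portions) were treated 24 h at 37 °C with compounds at up to 57 uM. SteadyGlo luminescence gave expression; GF-AFC fluorescence gave viability.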
# IL1B secr inh: blocks inflammasome-driven IL-1 beta release; 360,000 compounds, 4.7% hits; THP-1 LPS/ATP IL-1B secretion, AlphaLISA, 16 h; active compounds read low; activity change, % at 57.5 µM; AID 743279; in the data active = activity change below about -50%; inconclusive = mostly about -30% to -49%
#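 Secreted IL-1B measured by AlphaLISA bead assay after 16 h compound exposure of THP-1 cells; compounds (final up to 57.5 uM) added 1 h before LPS (250 ng/mL) and ATP (1.25 mM) stimulation; lower signal means less secretion.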
# DRD3 antagonist: antagonists of human D3 dopamine receptor | P35462 | max response, negative = inhibition, % | 360,000 compounds, 2.5% hits | D3R cells, DiscoveRx beta-arrestin luminescence, antagonist mode; active compounds read low | AID 652054; in the data active = max response below about -50%; inconclusive = no clear call, values can overlap the other calls
#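 Cells plated overnight at 1500 cells/well, then exposed to library compounds with dopamine controls for 90 minutes at 37 degrees C. DiscoveRx reagent added for 30–60 minutes at room temperature; luminescence read, quantitative HTS format.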
# A number is an active result; i = inactive; ? = inconclusive; nt = no result shown; [ ] = dose if it differs, or a comment. Shown are actives, neighbours in structure and some others; about 7% of the full set was active somewhere. Unless noted, calls follow the shape of the dose curve; as a rule, active = well fitted curve in the direction sought with a large enough effect; inconclusive = small, poorly fitted or top-dose-only effect, or another doubt; inactive = no such curve, though single readings can be large; an effect the other way counts as inactive or inconclusive.
SMILES,Integrin act MD,ATXN viability,DRD3 agonist,ATXN2 expr inh,IL1B secr inh,DRD3 antagonist
CCOc1ccc(C(=O)Nc2ccc3c(c2)OCCO3)cc1[N+](=O)[O-],i,i,i,i,-58,i
O=C(NCc1ccc2c(c1)OCO2)C1CCN(S(=O)(=O)c2ccc(Br)s2)CC1,i,i,i,i,i,i
OCCN1CCN(c2cc(-c3ccccc3)c3ccccc3n2)CC1,i,i,i,i,?,-81
O=C(NNC(=O)c1cccc(O)c1)Nc1ccc([N+](=O)[O-])cc1,?,i,i,i,i,-57
CCN(CC)CCCNc1nc2cc(OC)c(OC)cc2c2nc(-c3ccccc3)nn12,i,i,i,i,-88,?
CCOc1ccc(NC(=O)CN2CC(c3ccccc3)CC2=O)cc1 (centres undefined),i,i,i,i,i,i
COC(=O)[C@@]12C[C@@H](CC(=O)NCc3ccccc3)C(=O)N(Cc3ccc4c(c3)OCO4)C1=CCC(C)(C)C2,nt,nt,i,nt,?,?
CC(=O)NC(NC(=S)Nc1cccc(Br)c1)C(Cl)(Cl)Cl (centres undefined),i,i,i,i,-60.2,i
COc1cc2c(cc1OC)-c1cc(Nc3ccc4c(c3)OCCO4)nc(=O)n1CC2,i,i,i,i,-70,i
COc1ccccc1NC(=O)Nc1nc(C(N)C2CCCCC2)cs1 (centres undefined),nt,?,i,?,nt,?
O=[N+]([O-])c1ccc(Nc2ccccc2O)c2nonc12,i,?,i,nt,i,i
O=C(CCn1cnc2ccccc2c1=O)NCc1ccccc1Cl,nt,i,i,i,nt,nt
Cc1c(C(=O)OCCN2CCCCC2)oc2ccccc12,i,i,i,i,i,-61
CSc1nc(N)c(C(=O)Nc2ccc([N+](=O)[O-])cc2)s1,i,i,i,nt,-75,i
O=C(CSc1cccc(C(F)(F)F)c1)N1CCN(S(=O)(=O)c2ccccc2)CC1,i,i,i,i,-55,?
CN1C(=O)/C(=C/c2ccccc2F)Sc2ccc(C(=O)N3CCCC3)cc21,i,i,i,?,-75.5,i
CN(C)Cc1nc2ccccc2c(=O)n1Cc1nc(-c2cc3ccccc3o2)cs1,i,?,i,?,i,i
O=C(CN(C(=O)C1COc2ccccc2O1)c1ccccc1)NCC1CCCO1 (centres undefined),i,i,i,i,i,i
COc1cccc(C2c3[nH]c4ccccc4c3CCN2Cc2cnc(C)s2)c1OC (centres undefined),i,i,i,i,i,i
Cc1ccc2cc3cc(C(=O)NCc4ccco4)oc3nc2c1,i,i,i,i,?,i
COc1ccccc1NC(=O)Cn1nc(-c2ccncc2)nc1SCC(=O)NC1CCCC1,i,?,i,i,i,i
COc1ccc(N(CC(=O)NCCSc2ccccn2)S(=O)(=O)c2ccccc2)cc1OC,i,i,i,i,i,i
c1ccc(-c2nc(NCCCn3ccnc3)c3ccccc3n2)cc1,i,?,i,i,-73,i
O=C(CSC1=NCCS1)NC1CCCCC1,i,i,i,i,i,i
COc1cccc(NC(=S)N(CCN2CCCCC2)Cc2ccco2)c1,i,i,i,i,?,?
SMILES,Integrin act MD,ATXN viability,DRD3 agonist,ATXN2 expr inh,IL1B secr inh,DRD3 antagonist
CNc1nc(-c2ccc(OC)cc2)c(-c2ccc(OC)cc2)s1,?,i,48.5,i,i,i
O=C(Cc1cccs1)N1CCN(c2nc(-c3ccc(Cl)cc3)cs2)CC1,i,i,36,i,-62,i
CC1Cc2ccccc2N1S(=O)(=O)c1cccs1 (centres undefined),i,i,i,i,i,-110
O=c1ccsn1Cc1ccccc1,i,i,i,i,-101,?
COc1ccc(Nc2nc(Nc3ccc(OC)cc3OC)nc(N3CCOCC3)n2)c(OC)c1,nt,nt,40,nt,nt,nt
O=C(COC(=O)C1=NN(c2ccccc2)C(=O)CC1)NCc1ccccc1Cl,i,i,i,i,i,i
COc1ccc(S(=O)(=O)N2CCN(C(=O)NCc3ccc(OC)c(OC)c3)CC2)cc1,i,i,i,i,i,i
c1ccc(-c2cn(-c3ccccc3)c3ncnc(N4CCCCC4)c23)cc1,i,i,i,nt,-57,i
